Source: PubChem BioAssay
Only some compounds are listed: those with a hit (about 0.65% of all), similar ones and a draw of the others.
NS1 function inh – qHTS Assay for Inhibitors of Influenza NS1 Protein Function; Potency, µM (top dose mostly 46.1 µM); 270,000 tested, 0.4% active; further: actives are rising curves; nearly all actives have a fitted effect of over 50% in size
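Read-out: OD600 growth recovery of NS1-expressing budding yeast. Cells grown overnight at 30C in -URA glucose medium, washed, resuspended and diluted 1:100 in 2% galactose assay medium, pH 6.0. Same strain lacking NS1 served as positive control.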
SARS PLpro yeast-1 – qHTS of Yeast-based Assay for SARS-CoV PLP; S. cerevisiae expressing SARS-CoV PLpro, growth rescue; Potency, µM (doses to about 32.9 µM), hits mostly activators; 330,000 tested, 0.19% active; AID 485353, 2010; further: nearly all actives have a fitted effect of over 55% in size
AMA1 RON2 block – qHTS for Inhibitors of AMA1-RON; Towards Development of Antimalarial Drug Lead: Primary Screen; Plasmodium falciparum AMA1 (3D7) - RON2 peptide interaction; AlphaScreen AMA1-biotinylated RON2 peptide binding; Potency, µM (doses to about 58.2 µM), hits mostly inhibitors; 360,000 tested, 0.2% active; active means well fitted inhibition curve with a large enough effect; inconclusive means small, poorly fitted or top-dose-only effect; inactive means no such curve, though single readings can be large or run the other way; further: nearly all actives have a fitted effect of over 45% in size
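AMA1 (3D7) with his tag at 25 nM final met compounds first, then biotinylated RON2 peptide at 25 nM; detection used donor plus acceptor beads, 10 µg/mL apiece, read by AlphaScreen after 30 min at room temperature.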
SARS PLpro yeast-2 – qHTS of Yeast-based Assay for SARS-CoV PLP: Hit Validation; shares compounds with SARS PLpro yeast-1; yeast expressing SARS-CoV PLpro, growth phenotype rescue; calls only; 1,000 tested, 19% active; AID 652038, 2013; call rule not given here
A number is an active result; i = inactive; ? = inconclusive; nt = not tested or not shown; + = active, no number; [ ] = another dose, or the depositor's remark. Unless noted, the call rests on the fitted dose curve.

SMILES | NS1 function inh | SARS PLpro yeast-1 | AMA1 RON2 block | SARS PLpro yeast-2
S=C(NNc1ccc2ccccc2c1)NC1CCCCC1 | i | nt | 16µM | ?
O=C(COC(=O)/C=C/c1ccccc1)NNC(=O)c1ccccc1F | nt | i | i | nt
CC(=O)Nc1ccc(-c2csc(NCc3ccco3)n2)cc1 | i | ? | i | i
COc1cc(C2OC(=O)c3ccccc3S2)cc(OC)c1OC (configuration not stated) | i | i | i | nt
NC(N)=NC1=NC(=O)/C(=C/c2ccccc2-n2cccn2)S1 | nt | nt | i | i
COc1ccc(CNC(=O)C2Cc3c(-c4ccccc4Oc4ccccc4)ccnc3O2)cc1OC (configuration not stated) | nt | nt | i | nt
CCSCCOC(=O)C1=C(C)NC(=O)NC1c1cc(OC)ccc1OC (configuration not stated) | i | ? | i | i
CCCn1nnnc1NCc1ccc(N(CC)CC)cc1 | i | i | i | nt
CCCCOc1ccc(C(=O)NCC(=O)NC2CC2)cc1 | nt | 11µM | i | i
O=C(O)CCC(=O)Nc1ccccc1C(=O)NCCc1ccccc1 | i | 4µM | i[2.32 µM] | i
CC(C)CCNC(=S)Nc1ccccc1F | i | ? | i | +
COc1ccc(C(NC(C)=O)c2cc(Cl)c3cccnc3c2O)cc1 (configuration not stated) | i | 10µM | i | i
Cc1c(C)c2c(C)[nH]nc2oc1=O | i | ? | i | i
Cc1ccc(S(=O)(=O)N2CCC(C(=O)NCC(C)(C)N3CCOCC3)CC2)c(C)c1 | nt | i | i | nt
CCOc1cc(C(C#N)N2CCOCC2)ccc1OC (configuration not stated) | i | i | i | nt
Cc1ccccc1NC(=O)CCS(=O)(=O)c1cccc2nonc12 | i | i | i | nt
Cc1ccc(OC2=NS(=O)(=O)c3ccccc32)cc1 | i | ? | i | i
COc1cccc(CNc2nc3cc(-c4cscc4C)sc3c(=O)n2C)c1 | nt | nt | i | nt
O=C(/C=C1\NC2(CCCC2)Cc2ccccc21)C(=O)N/N=C/c1ccccc1O | ? | 7.9µM | i | +
CC(=O)NC(c1ccc(N(C)C)cc1)c1cc(Cl)c2cccnc2c1O (configuration not stated) | nt | nt | i | nt
C=CCc1cccc(/C=N/NC(=O)C(=O)Nc2ccc(C)cc2)c1O | i | i | i | nt
Cc1cc(/C=C(\C#N)C(=O)NC2CC2)c(C)[nH]1 | i | i | i | nt
CNC(=O)Oc1ccc2ncccc2c1 | i | 14.1µM | i[11.6 µM] | +
CCCCN1CC(=O)N2[C@H]3c4ccc(OC)cc4OC[C@@H]3[C@H](c3ccccc3)[C@]2(C)C1=O | nt | ? | i | i
CN(C)CN1C(=O)S/C(=C2/C(=O)N(CN(C)C)c3ccccc32)C1=O | i | nt | nt | nt
SMILES | NS1 function inh | SARS PLpro yeast-1 | AMA1 RON2 block | SARS PLpro yeast-2
Cc1c(OC(C)C(=O)NC(Cc2c[nH]c3ccc(O)cc23)C(=O)O)ccc2c1oc(=O)c1ccccc12 (configuration not stated) | i | i | i | nt
O=C(c1ccc2c(=O)n3c(nc2c1)CCC3)N1CCCSC1=Nc1ccccc1 | nt | i | i | nt
Cc1ccc(NC(=O)Cn2nnc(C(=O)NCCc3ccccc3)c2N)c(C)c1 | i | i | i | nt
COc1cccc(NC(=S)NN2CCN(C)CC2)c1 | i | i | i | nt
CC(C)CCOc1cccc(OCC(=O)Nc2ccncc2)c1 | i | i | i | nt
CN(C)c1ccc(/C=N\NC(=S)SCN2C(=O)C3CCC(C)(C2=O)C3(C)C)cc1 (configuration not stated) | ? | 13µM | i | +
Cc1cccc(C)c1NC(=O)COC(=O)C1C2CC3OC(=O)C1C3C2 (configuration not stated) | i | 11µM | i | i
c1cncc(-c2csc(NCc3ccco3)n2)c1 | i | i | i | nt
CCc1nnc(NC(=O)c2ccc(S(=O)(=O)N3CCCc4ccccc43)cc2)o1 | i | 20µM | i | i
CCc1ccc(N(CC(=O)NC2CCCCC2)C(=O)CCC(=O)Nc2ccccn2)cc1 | i | i | i | nt
COc1cccc(C(=O)Nc2nc(-c3ccccc3)c(-c3ccccc3)o2)c1 | i | ? | i | +
COC(=O)Sc1nc(N2CCOCC2)c2c(c1C#N)CC(C)(C)OC2 | i | 10µM | i | +
CCCCNc1cc(C)nc(N2CCOCC2)n1 | i | ? | i | i
O=[N+]([O-])c1ccc(N/N=C2\CC3CC=CC23)cc1 (configuration not stated) | i | i | i | nt
COc1ccc([C@H]2C[C@H](n3cc(C4CC4)nn3)[C@@H](O)CN2C(=O)C2CCCCC2)cc1 | nt | nt | i | nt
COc1cccc(NC(=O)CSc2ccc3nnc(CCNC(=O)c4ccccc4)n3n2)c1 | i | i | i | nt
O=C(CCN1C(=O)[C@@H]2Cc3ccccc3CN2C1=O)N[C@@H](Cc1ccccc1)C(=O)O | i | 6.3µM | i | i
Cc1cc(C(=O)OCC(=O)N2CC(=O)Nc3ccccc32)c(C)n1-c1ccccc1 | i | i | i | nt
CC(NC(=O)CCNC(=O)c1ccc(Br)cc1)c1ccc(-n2ccnc2)cc1 (configuration not stated) | nt | i | i | nt
O=C(COC(=O)c1cc[n+]([O-])cc1)Nc1ccc([N+](=O)[O-])cc1C(F)(F)F | nt | i | i | nt
Cc1ccccc1C(=O)N1CCC[C@H]1C(=O)N1CCC[C@H]1C(=O)NCc1ccccn1 | nt | nt | i | nt
O=C(N/N=C/c1c(O)n(CCc2ccc(F)cc2)c(=O)[nH]c1=O)c1ccncc1 | nt | i | i | nt
COc1ccc(NC(=O)CN2CCc3ccccc3C2)cc1S(=O)(=O)N1CCOCC1 | i | i | i | nt
CCN1CCc2c(sc(NC(=O)Cc3ccccc3)c2C(N)=O)C1 | i | i | i | nt
COc1ccc(C(=O)Nc2ccncc2)cc1[N+](=O)[O-] | i | i | i | nt
SMILES | NS1 function inh | SARS PLpro yeast-1 | AMA1 RON2 block | SARS PLpro yeast-2
COc1ccc(C(=O)NCCCN2CCCC2=O)cc1S(=O)(=O)N1CCOCC1 | nt | nt | i | nt
O=C1c2c([N+](=O)[O-])cc([N+](=O)[O-])cc2S(=O)N1Cc1ccccc1 (configuration not stated) | nt | i | i | nt
Cc1ccccc1C(=O)NNC(=O)c1cc(S(=O)(=O)N2CCOCC2)ccc1C | nt | i | i | nt
COc1ccc2c(c1)OC[C@H]1[C@H]2N2C(=O)CN(Cc3ccco3)C(=O)[C@@]2(C)[C@H]1c1ccccc1 | nt | i | i | nt
Cc1nn(C)c(C)c1S(=O)(=O)N(CC(=O)Nc1nccs1)c1ccc(C(C)C)cc1 | i | i | i | nt
O=C(CN(C(=O)c1csnn1)c1cccc2ccccc12)NCc1ccccc1 | i | i | i | nt
CC(=O)NC(c1ccccc1)c1cc(Cl)c2cccnc2c1O (configuration not stated) | i | ? | i | nt
O=[N+]([O-])c1ccc(Cc2cncc(O)c2)cc1 | i | i | i | nt
CCOC(=O)c1c(-c2cccs2)csc1N | i | i | i | nt
COc1ccc(/C=C2\CN(Cc3ccccc3)C/C(=C\c3ccc(OC)cc3)C2=O)cc1 | i | 20µM | i | i
CNCCCN1c2ccccc2CCc2ccccc21 | i | 18µM | i | i
Cc1ccc(NC(=O)N2CCC(NC(=O)c3cccc(F)c3)CC2)cc1 | i | i | i | nt
Cc1nnc(NC(=O)C2CCN(S(=O)(=O)c3ccc(Cl)cc3)CC2)s1 | nt | i | i | nt
CC1CCCN(c2cc(N(C)CCO)c([N+](=O)[O-])c3nonc23)C1 (configuration not stated) | nt | i | i | nt
